# Rows were chosen to be rich in hits. Some 0.64% of all compounds tested hit in one or more screens of this group.
# PDI turbidity = PDI (human) enzyme inhibition; 350,000 compounds, 0.052% hits; PDI insulin aggregation turbidity, A650, 90 min; AID 588391; P07237; inhibition, % at 10 µM;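 active means mean inhibition across replicates of 30% or more, whatever share of single replicates reach that level; inconclusive means mean inhibition below 30% while every single replicate reaches 30%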
# Target sequence (P07237 whole entry, looked up): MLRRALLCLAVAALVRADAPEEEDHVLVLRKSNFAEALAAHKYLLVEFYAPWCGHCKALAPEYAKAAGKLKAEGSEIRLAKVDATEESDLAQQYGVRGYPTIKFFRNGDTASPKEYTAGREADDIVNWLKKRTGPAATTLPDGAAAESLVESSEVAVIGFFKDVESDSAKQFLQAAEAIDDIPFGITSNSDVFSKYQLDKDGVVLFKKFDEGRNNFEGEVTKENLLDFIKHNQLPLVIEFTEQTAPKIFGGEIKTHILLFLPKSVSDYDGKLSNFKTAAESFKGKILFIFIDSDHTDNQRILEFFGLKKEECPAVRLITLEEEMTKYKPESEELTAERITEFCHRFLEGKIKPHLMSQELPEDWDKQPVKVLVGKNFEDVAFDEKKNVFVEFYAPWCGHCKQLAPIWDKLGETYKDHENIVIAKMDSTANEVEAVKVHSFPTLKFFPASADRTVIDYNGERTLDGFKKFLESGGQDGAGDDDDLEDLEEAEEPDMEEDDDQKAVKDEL
# AI-2 QS modul = Vibrio harveyi AI-2 quorum sensing modulation. Vibrio harveyi JMH597 AI-2 luminescence/OD600 ratio, 9 h; active compounds read low; strain lacks LuxN and CqsS sensors; 0 = neutral-control median. activity change, % at 7.5 µM. 300,000 compounds, 0.4% hits. AID 2094; in the data active means activity change below about -75%, passing the limit was not always enough; inconclusive means no clear call, values can overlap the other calls;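 further: luminescence divided by OD600 gain over 9 h not by final OD600 alone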
# PvdQ inh = blocks Pseudomonas aeruginosa PvdQ acylase activity | 340,000 compounds, 0.063% hits | purified PvdQ acylase, fluorescence plate reader | inhibition, % at 10 µM; in the data active means inhibition above about 30%, passing the limit was not always enough; inconclusive means no clear call, values can overlap the other calls
# ERp5 block = blocks human ERp5 reductase activity on insulin; inhibition, % at 9.99 µM; 350,000 compounds, 0.05% hits; ERp5 insulin aggregation, absorbance 650 nm, 90 min;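 active means mean replicate inhibition above about 25%, with every replicate also reaching it, limit read from the data, passing the limit was not always enough; inconclusive means only one of those two criteria met; inactive means neither criterion met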
# Vif inh = HIV Vif inhibition; HEK293T cells, Vif self-association by quenched fluorescence, imaging, 24 h; 340,000 compounds, 0.35% hits; AID 602346; inhibition, % at 7.49 µM; in the data active means inhibition above about 50%, passing the limit was not always enough; inconclusive means no clear call, values can overlap the other calls; inactive means below about 31%
# Numbers stand for hits; n = inactive; u = inconclusive; x = no result shown.
SMILES,PDI turbidity,AI-2 QS modul,PvdQ inh,ERp5 block,Vif inh
N/C(=N\O)c1ccc([N+](=O)[O-])s1,n,n,n,n,n
CCCn1c(=N)c(C(=O)NCc2ccc3c(c2)OCO3)cc2c(=O)n3cccc(C)c3nc21,n,n,n,n,92.5
C[C@H]1CN([C@@H](C)CO)C(=O)Cc2cc(NC(=O)Nc3cccc4ccccc34)ccc2O[C@H]1CN(C)Cc1ccc(C(F)(F)F)cc1,x,x,x,69.0,x
C[C@@H]1CN([C@H](C)CO)C(=O)c2c(c3ccccc3n2C)-c2ccccc2CO[C@@H]1CN(C)CC1CC1,x,x,x,n,x
O=C/C(=C\Nc1ccccn1)c1nc2ccccc2o1,n,n,n,x,x
CC(=O)c1ccc(NC(=O)CN2C(=O)NC3(CCCc4ccccc43)C2=O)cc1 (stereo not given),n,x,n,n,n
Cc1ccccc1N1CC2=C(C1=O)C(c1ccccc1)NC(=O)N2C (stereo not given),n,n,n,n,n
Cc1cccc(/C=C/C(=O)c2ccc([N+](=O)[O-])o2)c1,n,n,n,n,62
O=C(Nn1cnc2ccccc2c1=O)c1ccc(Br)cc1,n,n,n,n,n
N#Cc1cc(C(=O)c2ccccc2O)cn(-c2ccc(Cl)cc2)c1=O,n,n,n,n,n
O=C(NC(=S)Nc1cccc(NC(=O)c2ccccc2)c1)c1cccc([N+](=O)[O-])c1,31.7,n,n,x,n
CO[C@@H]1CN(C)C(=O)c2ccc(NC(=O)C3CCOCC3)cc2OC[C@H](C)N(Cc2nccs2)C[C@@H]1C,x,x,x,n,x
CCCN1C(=O)/C(=C\C=C2\N(CC)c3ccccc3C2(C)C)SC1=S,n,n,n,n,167
Cc1ccc(OCC(=O)O/N=C(\N)c2ccccn2)cc1,n,n,n,n,n
COc1ccc(CC(=O)NCc2nnc(SCC(=O)Nc3ccccc3)n2C)cc1,n,n,n,n,n
O=C(CCl)Nc1ccccc1Sc1ccc(Cl)cc1,50,n,n,x,n
C[C@H](CO)N1C[C@H](C)[C@@H](CN(C)C(=O)Nc2ccc(F)cc2)Oc2ccc(NS(=O)(=O)c3ccccc3)cc2C1=O,x,x,x,n,x
CC1(C)C2CC[C@]3(C)C(CC=C4[C@@H]5C[C@@](C)(CO)[C@@H](O)C[C@]5(C(=O)O)CC[C@]43C)[C@@]2(C)CC[C@@H]1O (stereo not given in full),x,n,x,x,67
Cc1sc(NC(=O)c2sc3nc4c(C)cccc4cc3c2N)c(C#N)c1C,n,n,n,x,53
CCN(CC)S(=O)(=O)c1ccc2c(c1)N(CC(=O)NCCN1CCOCC1)C(=O)CO2,n,n,n,28,n
O=C(O)c1ccc(NCc2cccnc2)cc1,n,n,n,x,n
Fc1ccccc1CNc1ccc(Cl)c(Cl)c1,n,n,n,x,54.5
COc1ccc(CCNS(=O)(=O)c2ccc(Br)s2)cc1,n,-77.9,n,n,n
C[C@H](CO)N1C[C@H](C)[C@H](CN(C)Cc2ccc(F)cc2)Oc2ncc(C3=CCCC3)cc2C1=O,x,x,x,n,x
COc1ccc2c3c([nH]c2c1)[C@H](CO)N(C(=O)C1CCCC1)CC31CCN(Cc2nccs2)CC1,x,x,x,n,x
SMILES,PDI turbidity,AI-2 QS modul,PvdQ inh,ERp5 block,Vif inh
NS(=O)(=O)c1ccc(NC(=O)CCCCC(=O)Nc2ccc(S(N)(=O)=O)cc2)cc1,n,n,n,n,n
O=C(NCC[C@@H]1CC[C@@H](NC(=O)C2CC2)[C@@H](CO)O1)c1cnccn1,x,x,x,n,x
C[C@H]1CN([C@@H](C)CO)C(=O)c2cc(C#CCN(C)C)cnc2O[C@H]1CN(C)Cc1ccc(F)cc1,x,x,x,n,x
CCCCCC(=O)Nc1ccc(Cc2ccncc2)cc1,n,n,n,x,80.1
C/C(=N\Nc1ncnc2sc(C)c(C)c12)c1ccccn1,n,-88,n,n,n
CC(=O)N1CC2(C1)[C@H](c1ccccc1)[C@@H](CO)N2Cc1ccccc1,x,x,x,n,x
C=C(C(=O)c1ccccc1)C(C)C(=C)C(=O)c1ccccc1,n,n,n,n,67
O=C(N/N=C/c1cc(Cl)cc(Cl)c1O)c1ccncc1,n,-85,n,n,n
C[C@@H]1CN([C@@H](C)CO)C(=O)c2cc(NC(=O)Cn3cnnn3)ccc2O[C@@H]1CN(C)Cc1ccncc1,x,x,x,n,x
CCOCCc1nnc(NC(=O)CN2C(=O)c3ccccc3C2=O)s1,n,-89,n,x,n
Cc1ccc(C(C)C)c(OCc2nc(-c3nonc3N)no2)c1,n,-85,n,n,n
CC(C)(C)C(=O)Nc1nnc(SCC(=O)Nc2nccs2)s1,n,n,n,n,n
